Assay results reported in the supplement of paper PMC7411054.

Assays:
Assay in all cases: phenotypically active (imaging signature differs from DMSO and reproducible) at any of 0.3-9 uM (binary (1 = active, 0 = inactive)); higher = active
Conditions in all cases: treatment time: 24 h
[1] = tested on: A549-ACTB-RAB5A
Method in brief: (§1)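 After 24 h at 0.3, 1, 3 or 9 µM, with four wells per treatment, fifteen gene-edited A549, HepG2 and WPMY1 reporter lines carrying BFP, GFP and RFP/FusionRed were imaged live. Each well's live-cell features were expressed relative to solvent control wells. Deviation required ≥3 of 4 wells past the 95th percentile of control Euclidean distances, and reproducibility a median replicate Pearson correlation over the 95th percentile of non-replicates. Phenotypic activity rested on both.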

[2] = tested on: A549-CANX-COX4
Method in brief: as §1

[3] = tested on: A549-GM130-SQSTM1
Method in brief: as §1

[4] = tested on: A549-TP53BP1-CLTA
Method in brief: as §1

[5] = tested on: A549-TUBA1B-RELA
Method in brief: as §1

[6] = tested on: HepG2-ACTB-RAB5A
Method in brief: as §1

[7] = tested on: HepG2-CANX-COX4
Method in brief: as §1

[8] = tested on: HepG2-GM130-SQSTM1
Method in brief: as §1

[9] = tested on: HepG2-TP53BP1-CLTA
Method in brief: as §1

[10] = tested on: HepG2-TUBA1B-RELA
Method in brief: as §1

[11] = tested on: WPMY1-ACTB-RAB5A
Method in brief: as §1

[12] = tested on: WPMY1-CANX-COX4
Method in brief: as §1

[13] = tested on: WPMY1-GM130-SQSTM1
Method in brief: as §1

[14] = tested on: WPMY1-TP53BP1-CLTA
Method in brief: as §1

[15] = tested on: WPMY1-TUBA1B-RELA
Method in brief: as §1

Measured: phenotypically active

CC(C)(C)NC(=O)[C@@H]1CN(Cc2cccnc2)CCN1C[C@@H](O)C[C@@H](Cc1ccccc1)C(=O)N[C@H]1c2ccccc2C[C@H]1O [indinavir]
inactive: [1] 0 | [2] 0 | [3] 0 | [4] 0 | [5] 0 | [6] 0 | [7] 0 | [8] 0 | [9] 0 | [10] 0 | [11] 0 | [12] 0 | [13] 0 | [14] 0 | [15] 0

CC(C)OC(=O)C(C)(C)Oc1ccc(C(=O)c2ccc(Cl)cc2)cc1 [Fenofibrate]
inactive: [1] 0 | [2] 0 | [3] 0 | [4] 0 | [5] 0 | [6] 0 | [7] 0 | [8] 0 | [9] 0 | [10] 0 | [11] 0 | [12] 0 | [13] 0 | [14] 0 | [15] 0

CC(C(=O)O)c1ccc(C(=O)c2cccs2)cc1 (stereo not given) [suprofen]
inactive: [1] 0 | [2] 0 | [3] 0 | [4] 0 | [5] 0 | [6] 0 | [7] 0 | [8] 0 | [9] 0 | [10] 0 | [11] 0 | [12] 0 | [13] 0 | [14] 0 | [15] 0

CCN[C@H]1C[C@H](C)S(=O)(=O)c2sc(S(N)(=O)=O)cc21 [dorzolamide]
inactive: [1] 0 | [2] 0 | [3] 0 | [4] 0 | [5] 0 | [6] 0 | [7] 0 | [8] 0 | [9] 0 | [10] 0 | [11] 0 | [12] 0 | [13] 0 | [14] 0 | [15] 0

CC(=O)[C@H]1CC[C@H]2[C@@H]3CCC4=CC(=O)CC[C@]4(C)[C@H]3CC[C@]12C [progesterone]
inactive: [1] 0 | [2] 0 | [3] 0 | [4] 0 | [5] 0 | [6] 0 | [7] 0 | [8] 0 | [9] 0 | [10] 0 | [11] 0 | [12] 0 | [13] 0 | [14] 0 | [15] 0

CC(C)(C(=O)O)c1ccc(C(O)CCCN2CCC(C(O)(c3ccccc3)c3ccccc3)CC2)cc1 (stereo not given) [fexofenadine]
inactive: [1] 0 | [2] 0 | [3] 0 | [4] 0 | [5] 0 | [6] 0 | [7] 0 | [8] 0 | [9] 0 | [10] 0 | [11] 0 | [12] 0 | [13] 0 | [14] 0 | [15] 0

CC(C)C(=O)SCCCCC[C@H](NC(=O)OC(C)(C)C)C(=O)NC12CC3CC(CC(C3)C1)C2
inactive: [1] 0 | [2] 0 | [3] 0 | [4] 0 | [5] 0 | [6] 0 | [7] 0 | [8] 0 | [9] 0 | [10] 0 | [11] 0 | [12] 0 | [13] 0 | [14] 0 | [15] 0

CCOCCn1c(N2CCCN(C)CC2)nc2ccccc21 [emedastine]
inactive: [1] 0 | [2] 0 | [3] 0 | [4] 0 | [5] 0 | [6] 0 | [7] 0 | [8] 0 | [9] 0 | [10] 0 | [11] 0 | [12] 0 | [13] 0 | [14] 0 | [15] 0

COc1ccc(C2(CNC(=O)c3ccc(NC(=O)c4ccco4)cc3)CCOCC2)cc1
inactive: [1] 0 | [2] 0 | [3] 0 | [4] 0 | [5] 0 | [6] 0 | [7] 0 | [8] 0 | [9] 0 | [10] 0 | [11] 0 | [12] 0 | [13] 0 | [14] 0 | [15] 0

CN1C(=O)CC[C@H]1c1cccnc1 [(-)-Cotinine]
inactive: [1] 0 | [2] 0 | [3] 0 | [4] 0 | [5] 0 | [6] 0 | [7] 0 | [8] 0 | [9] 0 | [10] 0 | [11] 0 | [12] 0 | [13] 0 | [14] 0 | [15] 0

COc1ccc([C@@H]2CC(=O)c3c(O)cc(O[C@@H]4O[C@H](CO[C@@H]5O[C@@H](C)[C@H](O)[C@@H](O)[C@H]5O)[C@@H](O)[C@H](O)[C@H]4O)cc3O2)cc1O [Hesperidin]
inactive: [1] 0 | [2] 0 | [3] 0 | [4] 0 | [5] 0 | [6] 0 | [7] 0 | [8] 0 | [9] 0 | [10] 0 | [11] 0 | [12] 0 | [13] 0 | [14] 0 | [15] 0

CC(C)[N+](C)(CCOC(=O)C1c2ccccc2Oc2ccccc21)C(C)C [propantheline]
inactive: [1] 0 | [2] 0 | [3] 0 | [4] 0 | [5] 0 | [6] 0 | [7] 0 | [8] 0 | [9] 0 | [10] 0 | [11] 0 | [12] 0 | [13] 0 | [14] 0 | [15] 0

C[C@H](Cc1cc2c(c(C(N)=O)c1)N(CCCO)CC2)NCCOc1ccccc1OCC(F)(F)F [silodosin]
inactive: [1] 0 | [2] 0 | [3] 0 | [4] 0 | [5] 0 | [6] 0 | [7] 0 | [8] 0 | [9] 0 | [10] 0 | [11] 0 | [12] 0 | [13] 0 | [14] 0 | [15] 0

O=C(O)CCNC(=O)c1ccc(/N=N/c2ccc(O)c(C(=O)O)c2)cc1 [balsalazide]
inactive: [1] 0 | [2] 0 | [3] 0 | [4] 0 | [5] 0 | [6] 0 | [7] 0 | [8] 0 | [9] 0 | [10] 0 | [11] 0 | [12] 0 | [13] 0 | [14] 0 | [15] 0

Cc1nc(=O)c2c([nH]1)CCSC2
inactive: [1] 0 | [2] 0 | [3] 0 | [4] 0 | [5] 0 | [6] 0 | [7] 0 | [8] 0 | [9] 0 | [10] 0 | [11] 0 | [12] 0 | [13] 0 | [14] 0 | [15] 0

C#C[C@]1(O)CC[C@H]2[C@@H]3CCC4=Cc5oncc5C[C@]4(C)[C@H]3CC[C@@]21C [danazol]
inactive: [1] 0 | [2] 0 | [3] 0 | [4] 0 | [5] 0 | [6] 0 | [7] 0 | [8] 0 | [9] 0 | [10] 0 | [11] 0 | [12] 0 | [13] 0 | [14] 0 | [15] 0

O=C(Nc1cccnn1)N1CCN(c2nccc(-c3ccc(F)c(F)c3)n2)CC1
inactive: [1] 0 | [2] 0 | [3] 0 | [4] 0 | [5] 0 | [6] 0 | [7] 0 | [8] 0 | [9] 0 | [10] 0 | [11] 0 | [12] 0 | [13] 0 | [14] 0 | [15] 0

COc1ccc(C[C@H](C)NC[C@@H](O)c2ccc(O)c(NC=O)c2)cc1 [formoterol]
inactive: [1] 0 | [2] 0 | [3] 0 | [4] 0 | [5] 0 | [6] 0 | [7] 0 | [8] 0 | [9] 0 | [10] 0 | [11] 0 | [12] 0 | [13] 0 | [14] 0 | [15] 0

O=c1[nH]cnc2c1ncn2[C@H]1CC[C@@H](CO)O1 [Didanosine]
inactive: [1] 0 | [2] 0 | [3] 0 | [4] 0 | [5] 0 | [6] 0 | [7] 0 | [8] 0 | [9] 0 | [10] 0 | [11] 0 | [12] 0 | [13] 0 | [14] 0 | [15] 0

COCC(=O)N[C@@H](Cc1ccc(-c2cc(Cl)cc(Cl)c2)cc1)[C@H](O)[C@@H](O)C(=O)O
inactive: [1] 0 | [2] 0 | [3] 0 | [4] 0 | [5] 0 | [6] 0 | [7] 0 | [8] 0 | [9] 0 | [10] 0 | [11] 0 | [12] 0 | [13] 0 | [14] 0 | [15] 0

CC[C@H](C)C(=O)O[C@H]1C[C@H](O)C=C2C=C[C@H](C)[C@H](CC[C@@H](O)C[C@@H](O)CC(=O)O)[C@H]21 [pravastatin]
inactive: [1] 0 | [2] 0 | [3] 0 | [4] 0 | [5] 0 | [6] 0 | [7] 0 | [8] 0 | [9] 0 | [10] 0 | [11] 0 | [12] 0 | [13] 0 | [14] 0 | [15] 0

CCCC(=O)O [Sodium butyrate]
inactive: [1] 0 | [2] 0 | [3] 0 | [4] 0 | [5] 0 | [6] 0 | [7] 0 | [8] 0 | [9] 0 | [10] 0 | [11] 0 | [12] 0 | [13] 0 | [14] 0 | [15] 0

CC(=O)[C@H]1CC[C@H]2[C@@H]3C=CC4=CC(=O)CC[C@@]4(C)[C@@H]3CC[C@]12C [dydrogesterone]
inactive: [1] 0 | [2] 0 | [3] 0 | [4] 0 | [5] 0 | [6] 0 | [7] 0 | [8] 0 | [9] 0 | [10] 0 | [11] 0 | [12] 0 | [13] 0 | [14] 0 | [15] 0
